In general, inhibition refers to the change of the read-out against control, counted positive when it falls.

About 2,900 (0.81%) of roughly 360,000 compounds were called active. The entries come from a sample that favours actives as a whole. Values without a mark were called inactive.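 How the source made its calls: active means inhibition above the mean inhibition across every tested compound plus 3 SD (cut at about 22% in these data); inactive means the rest.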

These results are taken from PubChem BioAssay AID602281 (The Scripps Research Institute Molecular Screening Center, 2012).

In this assay the target is Perilipin-5 (Homo sapiens) + 1-acylglycerol-3-phosphate O-acyltransferase ABHD5 (Homo sapiens) (UniProt Q00G26+Q8WTS1). As to the kind of experiment: blockers of ABHD5 binding to perilipin-5 – cell lysate, split luciferase complementation, luminescence, primary screen (AID 602281).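 Further: 0% = DMSO only wells and the 100% control is not disclosed.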 The following applies: Split G. princeps luciferase complementation, 4 h, at 4 µM, active compounds read high.
Perilipin-5 (Homo sapiens) + 1-acylglycerol-3-phosphate O-acyltransferase ABHD5 (Homo sapiens), sequence (Q00G26 whole entry, looked up): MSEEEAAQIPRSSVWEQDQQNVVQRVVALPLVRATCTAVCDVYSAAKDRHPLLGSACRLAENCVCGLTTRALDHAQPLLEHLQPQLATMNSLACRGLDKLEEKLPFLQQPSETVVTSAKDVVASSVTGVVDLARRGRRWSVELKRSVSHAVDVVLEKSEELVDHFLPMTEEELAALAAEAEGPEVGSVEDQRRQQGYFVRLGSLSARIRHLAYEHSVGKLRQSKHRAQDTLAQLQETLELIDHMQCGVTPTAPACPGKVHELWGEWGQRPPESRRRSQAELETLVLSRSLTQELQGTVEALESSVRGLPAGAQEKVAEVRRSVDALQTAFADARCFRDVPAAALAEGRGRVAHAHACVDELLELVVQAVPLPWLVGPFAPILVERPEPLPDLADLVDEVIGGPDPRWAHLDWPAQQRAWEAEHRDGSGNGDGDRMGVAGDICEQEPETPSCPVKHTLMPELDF
Perilipin-5 (Homo sapiens) + 1-acylglycerol-3-phosphate O-acyltransferase ABHD5 (Homo sapiens), sequence (Q8WTS1 whole entry, looked up): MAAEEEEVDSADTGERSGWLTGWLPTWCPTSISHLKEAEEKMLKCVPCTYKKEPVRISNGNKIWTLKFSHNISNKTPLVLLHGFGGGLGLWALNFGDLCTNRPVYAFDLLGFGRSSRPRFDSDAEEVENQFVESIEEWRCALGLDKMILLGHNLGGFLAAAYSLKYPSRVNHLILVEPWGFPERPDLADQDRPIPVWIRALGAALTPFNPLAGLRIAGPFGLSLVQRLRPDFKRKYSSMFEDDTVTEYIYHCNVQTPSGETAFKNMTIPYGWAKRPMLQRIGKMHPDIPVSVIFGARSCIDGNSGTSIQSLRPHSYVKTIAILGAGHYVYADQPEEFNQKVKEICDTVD
Regarding `Cc1ccc(C(c2sc3nc(C)nn3c2O)N2CCN(c3ccccc3)CC2)cc1` (centres undefined), the inhibition was 2.33%.
In the case of `COc1ccccc1/C=C/C(=O)NC1CC2CCC1C2` (centres undefined) it was -5.4%; in that of `Cc1ccc(-c2ccc(CN3C(C(C)C)C(=O)N(Cc4cn(CCC5OCCCO5)nn4)CCS3(=O)=O)cc2)cc1` (centres undefined), -3.62%; in that of `CC(OC(=O)CCCOc1ccccc1)C(=O)Nc1ccc(Cl)cn1` (centres undefined), -0.81%.
The result for `CCNC(=O)CC1C(=O)N(c2ccc(OC)cc2)C(=O)N1CCOC` (centres undefined) reads 2.8%; that for `CC(C)CNC(=S)NNC(=O)c1nn(C)cc1Cl`, -4.74%; that for `C/C(=N/N1CCN(Cc2cccc3ccccc23)CC1)c1cccnc1`, -14.4%.
As for `CS(=O)(=O)N1CCCCC1c1cc(C(=O)NCc2ccccc2)no1` (centres undefined), the inhibition is -1.92%.
For the molecule `OC(c1ccccc1)(c1ccccc1)C1CCN(CCCOc2ccccc2)CC1`, the inhibition was 4.12%.
For `CC1(OC(=O)C2CCCC2)C(=O)C=C2C=C(c3ccc(C#N)cc3)OC=C2C1=O` (centres undefined), the inhibition was 22.6% (active).
The result for `O=C(CCSc1ccccc1)NCCSc1ccccn1` reads 4.14%.
The result for `O=C(Cn1ncc(N2CCCC2)c(Br)c1=O)c1ccc(Cl)cc1` reads 3.08%; that for `COC(=O)Nc1ccc(S(=O)(=O)N(C)CC(F)(F)C(F)F)cc1`, 4.74%; that for `CCCc1cc(-c2n[nH]c(=S)n2CC)c2ccccc2n1`, -2.69%.
`Cc1cc(C)nc(S/C=C/C(=O)c2ccccc2)n1`: the inhibition was 65.4% (active).
In the case of `O=C(Nc1cccc(Cl)c1Cl)c1ccccc1NC(=O)C1CC=CCC1C(=O)O` (centres undefined) it was -5.77%.
In the case of `Cc1ccc(CS(=O)(=O)c2ncc(Cl)c(C(=O)Nc3nnc(C)s3)n2)cc1` it was 43.2% (active); in that of `CCCCc1cc2c(s1)CCCC/C2=N/O`, -9.56%; in that of `CCc1ccc(-c2cc(C)no2)cc1S(=O)(=O)NCCc1ccc(S(N)(=O)=O)cc1`, -2.59%.
The result for `C[C@H](CO)N1C[C@H](C)[C@@H](CN(C)Cc2ccc(-c3ccccc3)cc2)Oc2ccc(NC(=O)Cn3cnnn3)cc2C1=O` reads 1.64%; that for `COc1ccc2sc(-c3ccccc3OC)c(-c3ccc(OCCN4CCCC4)cc3)c2c1`, 25.4% (active).
For `Cc1c(CCOC(=O)c2cc([N+](=O)[O-])ccc2Cl)sc[n+]1CCCCS(=O)(=O)[O-]`, the inhibition is 7.78%.
In the case of `COc1ccc(/C(C)=N/NC(=O)CCC(=O)Nc2ccc(Cl)cc2Cl)c(OC)c1` it was -4.09%; in that of `C[C@H](NC(=O)C1CC(=O)N(c2ccc3c(c2)OCO3)C1)C(=O)NCc1ccco1` (some centres undefined), 10.8%; in that of `COc1ccc(C(C(=O)NCc2ccccc2)N(Cc2cccs2)C(=O)c2cnccn2)cc1` (centres undefined), -0.58%.
For `Cc1ccc2[nH]c(=O)c(CC=C(Cl)Cl)c(C)c2c1`, the inhibition was 1.26%.
Regarding `CN(C)CCNC(=O)C(C(=O)c1ccccc1)n1ccccc1=O` (centres undefined), the inhibition was -4.39%.
For `Cc1cc(C(=O)NCCc2ccc(Cl)cc2)n(-c2ccccc2)n1`, the inhibition is 1.98%.
On to `O=C(O)c1ccc2c(=O)n3c(nc2c1)/C(=C/c1ccc(Cl)c([N+](=O)[O-])c1)CC3`, for which the inhibition was 3.3%.
In the case of `NC(=O)C1CCN(C(=O)c2ccc(-c3ccccc3)cc2)CC1` it was 5.48%; in that of `COc1ccc([N+](=O)[O-])cc1N(CC(=O)Nc1ccccc1C(=O)N1CCOCC1)S(C)(=O)=O`, -1.59%; in that of `Cc1ccc2c(c1)N(CC(=O)N1CCCc3ccccc31)C(=O)C(C)O2` (centres undefined), 5.29%.
Turning to `O=C(NNC(=O)c1ccc(Cl)cc1Cl)c1cccs1`, the inhibition is 3.54%.
In the case of `Cc1ccc(Cc2c(-c3ccco3)nc3ccc(Cl)cn23)cc1`, the inhibition was 54.8% (active).
In the case of `CN(CC(=O)Nc1cccc2c1CCCC2)S(=O)(=O)c1ccc(Cl)cc1` it was 4.76%; in that of `COc1ccc(C(C(=O)Nc2c(C)cccc2C)N2CCN(c3ccc(C)cc3)CC2)cc1` (centres undefined), -0.48%.
In the case of `CCCCCCNC(=O)O[C@H]1CN(C(=O)OC(C)C)N(C(=O)OC(C)C)[C@@H]2CN(S(=O)(=O)c3ccc(C)cc3)C[C@]12O` it was -9.24%; in that of `O=C(COC(=O)c1ccc(F)c(S(=O)(=O)N2CCOCC2)c1)NCc1ccc2c(c1)OCO2`, 2.94%.
For `O=C(NNS(=O)(=O)c1ccc(F)cc1)c1cnccn1`, the inhibition was -1.88%.
The result for `O=C(NNc1c2ccccc2nc2ccccc12)c1cc2ccccc2cc1O` reads 26.3% (active); that for `O=C(CCCOc1ccccc1)NCc1ccco1`, -2.47%; that for `Cc1cc(C)c(C)c(S(=O)(=O)Nc2ccc(O)cc2)c1C`, 4.3%.
In the case of `Cn1c(=O)[nH]c2c(c(C(=O)O)nn2C)c1=O` it was 18.8%.
Take `COc1ccc(CCNC(=O)c2nnc(CS(=O)(=O)c3ccccc3)o2)cc1OC`: the inhibition is 23.8% (active).
In the case of `Cc1cccc(CS(=O)(=O)c2ncc(Cl)c(C(=O)Nc3ccc(F)cc3)n2)c1`, the inhibition was 53.6% (active).
In the case of `CN(CC(=O)NCCc1ccc(F)cc1)CC(=O)Nc1ccc(F)c(F)c1F` it was 3.93%; in that of `CSc1ccc(CN2CCC2(C)C(=O)NCc2ccccc2Br)cc1` (centres undefined), -5.69%.
In the case of `COCCN1CCn2c(nc3cc(NS(C)(=O)=O)ccc32)C1` it was 3.04%; in that of `O=C(c1cccnc1)N(c1cc2sc(=O)oc2c2ccccc12)S(=O)(=O)c1ccccc1`, 55.9% (active); in that of `CCCCN1C(N)=NC[C@@H]1CC1CCCCC1`, 10.6%.
In the case of `Cc1ccccc1C(CC(=O)c1cccs1)C(C#N)C#N` (centres undefined) it was 22.1% (active).
Regarding `Cc1ccc(SC(CC(=O)c2ccc(C(C)(C)C)cc2)C(=O)O)cc1` (centres undefined), the inhibition was 84.9% (active).
The result for `COc1cc(NC(=S)NCCSc2ccc(C)cc2)cc(OC)c1` reads -1.88%.
Turning to `CC(=O)OCCOCn1cnn2c(=O)c(Br)c(C)nc12`, the inhibition was -1.92%.
In the case of `COc1ccccc1CNC(=O)c1ccc(N(C)S(=O)(=O)c2ccc(C)cc2)cc1` it was 4.36%.
For the molecule `Cc1ccc(CC(=O)N(C)CC(=O)N(CC(C)C)c2c(N)n(CC(C)C)c(=O)[nH]c2=O)cc1C`, the inhibition is -2.36%.
The result for `Cc1cc(C)n(CC(C)NCc2c(C(=O)N3CCOCC3)nc3c(C)cccn23)n1` (centres undefined) reads 1.11%; that for `Cc1[nH]c2ccccc2c1C(=O)c1cc([C@H](NC(=O)OC(C)(C)C)C(C)C)sc1N`, -16.6%; that for `Cn1c2ccccc2c(=O)c2c(=O)n(Cc3ccco3)c(COc3ccccc3)nc21`, 40.1% (active).
